# Compound activity from PubChem BioAssay.
# TDP43 rescue: qHTS of TDP-43 Inhibitors; hit rate 1.8% among 410,000; Potency, µM (series often up to 46.1 µM), inactives show at the highest dose growth rescue (activation), hits mostly activators; TDP-43 expressing yeast growth rescue, BacTiter-Glo, 24 h; note: % of control where 0% means no effect; nearly all actives have a fitted effect of over 50% in size
#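 Galactose-induced TDP-43 yeast, OD600=0.02, compound pinned; 24 hr, 30 deg C; BacTiter-Glo luminescence for growth. Inhibitors of TDP-43 toxicity read as activators.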
# aSyn yeast inh: qHTS of alpha-syn Inhibitors; hit rate 0.14% among 370,000; Yeast expressing alpha-synuclein, growth rescue, BacTiter-Glo, 24 h; Potency, µM (top dose mostly 46.1 µM), for inactives: top-dose growth rescue (activation), usual class: activators; AID 652106, 2013; note: % of control where 0% means no effect; nearly all actives have a fitted effect of over 65% in size
#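 Readout is rescue of growth in alpha-synuclein-expressing yeast, so inhibitors of toxicity appear as activators. Growth after 24 hr at 30 deg C in galactose medium is quantified by luminescence.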
# Abeta yeast res: qHTS for compounds that reverse cellular toxicity of Amyloid beta (A-beta) peptide in yeast: Primary Screen | yeast expressing A-beta42, growth rescue, OD600, 48 h; response scale: 0% DMSO, 100% iron-clioquinol control | Potency, µM (titrated, usually from 46.1 µM), hits mostly activators | hit rate 0.063% among 410,000 | AID 1347071, 2019; note: nearly all actives have a fitted effect of over 55% in size
#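 Growth rescue measured by 600 nm absorbance after 48 h yeast culture at 30 C with compound. Values normalized between DMSO and an equimolar ferric chloride plus clioquinol control.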
# Chronic BCR inh: qHTS Assay to Find Inhibitors of Chronic Active B-Cell Receptor Signaling. Potency, µM (highest dose often 46.1 µM), for the others: at the top dose activity change, negative = inhibition, usual class: inhibitors. hit rate 0.05% among 340,000. AID 493014, 2011. ABC-DLBCL IkBa-CBG/CBR reporter, luminescence ratio, 4 h; active = well fitted inhibition curve with a large enough effect in the signal ratio, with a control signal flat, not every such curve was filed as active; inconclusive = small, poorly fitted or top-dose-only effect, or effect the other way, or a change in a side signal; the % refers to the signal ratio;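 note: plate controls were basal doxycycline-induced cells for no effect and cells given 10 µM MG132 for full effect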
#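 Cell line TMD8 (human ABC DLBCL), stably expressing tet-inducible CBG68-IkBa fusion and CBR; IMDM/0.5% FBS; cpd up to 46 uM; dox induction, 4 h, 37C/5% CO2; dual luminescence; green/red ratio; MG132 control.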
# FUS yeast rescue: qHTS for Suppressors of FUS Proteinopathy: Primary screen using FUS-linked yeast assay | S. cerevisiae FUS-expressing, growth rescue, OD600, 24 h | Potency, µM (highest dose often 76.6 µM), most hits filed as activators | hit rate 0.24% among 390,000 | AID 1347120, 2019;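 note: plate controls were DMSO vehicle for no effect and reference control for full effect; nearly all actives have a fitted effect of over 55% in size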
#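 Restored growth of FUS-toxic S. cerevisiae, read as 600 nm absorbance after 24 h at 30C in galactose medium (starting OD 0.005). Controls CP55940 and DMSO.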
# uPA generation: qHTS for Inhibitors of Cell Surface uPA Generation. cell surface uPA generation assay, qHTS. Potency, µM (series often up to 38.3 µM), for inactives: top-dose activity change, negative = inhibition, actives largely listed as inhibitors. hit rate 0.31% among 330,000; active = well fitted inhibition curve with a large enough effect; inconclusive = small, poorly fitted or top-dose-only effect; inactive = no such curve, though single readings can be large or run the other way; tested in mouse RAW 264.7 cells; note: % is set by controls: 0 for no effect and ±100 for the full control effect; nearly all actives have a fitted effect of over 55% in size
# Active calls of the source: *; i = inactive; ? = inconclusive; · = no result given. Hits are enriched below; roughly 2.3% of the tested compounds scored in any of these assays. Unless noted, calls come from the whole dose curve; as a rule, active = well fitted curve in the direction sought with a large enough effect; inconclusive = small, poorly fitted or top-dose-only effect, or another doubt; inactive = no such curve, though single readings can be large; an effect the other way counts as inactive or inconclusive. Potency is the fitted concentration of half-maximal effect.
SMILES,TDP43 rescue,aSyn yeast inh,Abeta yeast res,Chronic BCR inh,FUS yeast rescue,uPA generation
CCCOC(=O)c1cccc(Nc2nc(CCC)cc(=O)[nH]2)c1,17.8µM*,·,i,·,?,·
COc1ccc(S(=O)(=O)N2CCN(C(=O)c3oc4ccccc4c3C)CC2)cc1,11.2µM*,-15.3%,i,-15.4%,?,-3.3%
COc1ccc(OC)c(-c2csc(CCn3nc(C)cc3C)n2)c1,9.3%,-0.8%,i,1.9%,i,12.0%
O=c1c2c3c(sc2ncn1-n1cccc1)CCCCC3,12.6µM*,6.6%,i,-6.5%,i,-5.6%
COc1ccc(S(=O)(=O)n2oc(=O)cc2-c2ccccc2)cc1OC,14.1µM*,?,i,?,i,-3.0%
COCCn1c(SCc2cccc([N+](=O)[O-])c2)nc2ccccc2c1=O,17.8µM*,2.2%,i,1.4%,i,5.1%
CN(C)CCCNC(=O)C(=O)Nc1ccc2c(c1)N(S(=O)(=O)c1cccs1)CCC2,-11.7%,-5.3%,i,17.8%,i,-6.2%
Cc1ccc2onc(CC(=O)N3CCN(c4ccccc4F)CC3)c2c1,?,·,i,·,i,·
Cc1ccc(CS(=O)(=O)c2ncc(Cl)c(C(=O)Nc3nnc(C(C)C)s3)n2)cc1,14.1µM*,19.7%,i,?,i,-1.9%
COc1ccc(NC(=O)N2CCC(c3nc4ccc(Cl)cc4[nH]3)CC2)cc1OC,·,·,·,·,i,·
O=C(c1ccccc1)N1N=C(c2ccc(F)cc2)CC1c1ccc(F)cc1 (stereo unspecified),7.0%,6.9%,i,·,i,1.0%
Cc1cc(-c2nc3ccccc3s2)ccc1N,17.8µM*,-17.2%,i,·,·,-10.4%
N/C(=N\OC(=O)c1ccc(F)cc1)c1cccc([N+](=O)[O-])c1,12.6µM*,-8.4%,i,?,i,11.6%
Cc1nc(N2CCN(C(=O)COc3ccccc3)CC2)c2c(C)c(C)sc2n1,15.8µM*,-1.7%,i,2.5%,i,-8.1%
CCOC(=O)N1CCN(C(=O)C2CCN(S(=O)(=O)c3cc(Cl)ccc3Cl)CC2)CC1,11.2µM*,15.2%,i,0.0%,?,-0.9%
COc1ccc(CNC(=O)c2nc(S(=O)(=O)Cc3ccccc3)ncc2Cl)cc1,16.6%,0.0%,i,?,i,-14.3%
Cc1ccc(NC(=O)c2nc[nH]c2C(=O)N[C@H](C)c2ccccc2)cc1,-7.7%,?,?,?,i,-14.9%
COC(=O)CNC(c1ccccc1)c1cc(Br)ccc1NC(=O)CCN1CCOCC1 (stereo unspecified),?,7.1%,i,?,?,?
O=C(c1cc2cc(F)ccc2[nH]1)N1CCN(c2cccc(Cl)c2)CC1,4.9%,-2.0%,i,-5.3%,i,-25.7%
N/C(=N/OC(=O)c1cccc([N+](=O)[O-])c1)c1cccc([N+](=O)[O-])c1,3.2%,-8.7%,i,6.2%,i,-2.2%
O=C(NN=Cc1ccc(O)c(O)c1)c1ccccc1,7.9%,-4.8%,i,·,i,·
COc1ccc(-c2nn(-c3ccccc3)cc2CN(C)CCn2ccnc2C)c(F)c1,4.8%,9.9%,i,6.8%,i,-18.8%
CC(C)Oc1ccc(CN2CCC2(C)C(=O)Nc2ccc3c(c2)OCO3)cc1 (stereo unspecified),-23.5%,-2.7%,i,·,i,·
CCCCNc1n[n+](C)c(-c2cccc(C)c2)s1,·,·,·,1.9%,·,·
Cc1cc(-c2ccc(S(=O)(=O)Nc3ccc(Cl)cc3C)cc2)on1,15.8µM*,·,i,·,i,·
CCc1ccc2oc(-c3ccc(OC)cc3)cc(=Nc3c(C)n(C)n(-c4ccccc4)c3=O)c2c1,?,-2.6%,?,?,i,8.91µM*
Cc1ccc(Cl)cc1N1CCN(C(=O)c2cc3ccc4cccnc4c3[nH]2)CC1,20µM*,·,i,·,i,·
S=C(Nc1ccccc1)Nc1nccs1,12.6µM*,-25.0%,?,?,i,2.8%
